In the supplement of paper PMC7261846:
Counter-ions that a name gives are not always drawn. ± gives the uncertainty stated by the source.

Test system: Candida albicans SNY425 biofilm
Experiment: biofilm OD600 with compound plus antifungal (OD600 (absorbance)); higher = more biofilm remaining
[1] = assay detail: disruption of 24-h mature biofilm (compound + antifungal for a second 24 h)
[2] = assay detail: sustained inhibition (compound + antifungal during 90-min adherence and 24-h growth)

| Structure (SMILES) | biofilm OD600 [1] | biofilm OD600 [2] |
| --- | --- | --- |
| CC(C)C[C@H](NC(=O)[C@@H](O)[C@H](N)Cc1ccccc1)C(=O)O [Bestatin·HCl] + C[C@@H]1[C@H](O)[C@@H](C)/C=C/C=C/C=C/C=C/C=C/C=C/C=C/[C@H](O[C@@H]2O[C@H](C)[C@@H](O)[C@H](N)[C@@H]2O)C[C@@H]2O[C@](O)(C[C@@H](O)C[C@@H](O)[C@H](O)CC[C@@H](O)C[C@@H](O)CC(=O)O[C@H]1C)C[C@H](O)[C@H]2C(=O)O [amphotericin B] (first compound 12.5 µM) | 0.288 ± 0.0087 | 0.211 ± 0.0059 |
| CC(C)CC(=O)N[C@H](C(=O)N[C@H](C(=O)N[C@@H](CC(C)C)[C@@H](O)CC(=O)N[C@@H](C)C(=O)N[C@@H](CC(C)C)[C@@H](O)CC(=O)O)C(C)C)C(C)C [Pepstatin A] + OC(Cn1cncn1)(Cn1cncn1)c1ccc(F)cc1F [fluconazole] (first compound 12.5 µM) | 0.255 ± 0.007 | 0.144 ± 0.0099 |
| O=C(O[C@@H]1Cc2c(O)cc(O)cc2O[C@@H]1c1cc(O)c(O)c(O)c1)c1cc(O)c(O)c(O)c1 [Epigallocatechin gallate] + OC(Cn1cncn1)(Cn1cncn1)c1ccc(F)cc1F [fluconazole] (first compound 12.5 µM) | 0.262 ± 0.011 | 0.164 ± 0.01 |
| NCCCC[C@H](N[C@@H](CCc1ccccc1)C(=O)O)C(=O)N1CCC[C@H]1C(=O)O [Lisinopril] + OC(Cn1cncn1)(Cn1cncn1)c1ccc(F)cc1F [fluconazole] (first compound 12.5 µM) | 0.26 ± 0.0069 | 0.118 ± 0.015 |
